Results filed as inconclusive are left out. Entries that show only a call come without a potency. A number with no mark means an inactive call. Calls of active or inactive are those of the source. Calls come from the whole dose curve; as a rule, active = well fitted cell-killing curve with a large enough effect in the repeat runs; inconclusive = weak or mixed curves, or effect the other way; inactive = flat fitted curve, though single readings scatter.
What was measured:
[1] = cAMP Responsive Elements (CRE) small molecule antagonists, cell-based qHTS assay: qHTS cell viability counter screen (AID 2060913); note: nearly all actives have a fitted effect of over 40% in size
Outline: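 Cytotoxicity read in the same wells as the CRE-bla HEK293T antagonist assay: after 3 h compound with 0.25 uM NKH477 final and 2 h beta-lactamase substrate, CellTiter-Glo luminescence measured.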

[2] = cAMP Responsive Elements (CRE) small molecule agonists, cell-based qHTS assay: qHTS cell viability counter screen (AID 2060914);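 note: viability read after 3 h of compound exposure; nearly all actives have a fitted effect of over 50% in size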
Outline: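 HEK 293T CRE-bla; DMEM + 10% dialyzed FBS, 25 mM HEPES; 18 h pre-incubation; compound 3 h, 37 °C/5% CO2; CellTiter-Glo added after reporter read; luminescence after 30 min RT.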

Structure (SMILES)	Potency [1]	Potency [2]	viability change, negative = cytotoxic [1]	activity change, negative = cytotoxicity [2]
COc1ccccc1C=O	inactive	inactive		
Cc1cnc(C)c(C)n1	inactive	inactive		
OCC#CCO	inactive	inactive		
CN1C(C)(C)CC(O)CC1(C)C	inactive	inactive		
CC(C)NC(=O)NC(C)C	inactive	inactive		
O=C(CCOCCOCCOCCOCCC(=O)Nc1c(I)cc(I)c(C(=O)O)c1I)Nc1c(I)cc(I)c(C(=O)O)c1I	inactive	inactive		
CC/C=C(\C(=O)N[C@@H]1C(=O)N2C(C(=O)OCOC(=O)C(C)(C)C)=C(COC(N)=O)CS[C@H]12)c1csc(N)n1	inactive	inactive		
Nc1cccc2c1CN(C1CCC(=O)NC1=O)C2=O (stereo not drawn)	inactive	inactive		
CC1=C(C)C(=O)C(CCCCC#CCCCC#CCO)=C(C)C1=O	inactive	inactive		
CCCCCCCCCCCCCCCC	inactive	inactive		
CC(C)C[P+](C)(CC(C)C)CC(C)C	inactive	inactive		
CCn1nc(Cc2ccccc2)cc1C1CCN(C[C@H]2C[C@H](N(C)[C@@H](C(=O)O)C(C)C)C[C@@H]2c2cccc(F)c2)CC1	inactive	inactive		
C=CC(=O)OCCOCCOCC	inactive	inactive		
CC(=O)OC/C=C(/C)CCC=C(C)C	inactive	inactive		
Cc1cc(NS(=O)(=O)c2ccc(N)cc2)no1	inactive	inactive		
Cc1ccccc1N=O	inactive	inactive		
CCCCCCCCCCCCCCCCI			12.3% [at 18.9 µM]	-9.53% [at 18.9 µM]
NC1[C@H]2CN(c3nc4c(cc3F)c(=O)c(C(=O)O)cn4-c3ccc(F)cc3F)C[C@@H]12 (stereo partly drawn)	inactive	inactive		
c1ccc2cnccc2c1	inactive	inactive		
CCCSS/C(CCO)=C(\C)N(C=O)Cc1cnc(C)nc1N	inactive	inactive		

Structure (SMILES)	Potency [1]	Potency [2]	viability change, negative = cytotoxic [1]	activity change, negative = cytotoxicity [2]
Cc1cc(N)no1	inactive	inactive		
CCCc1ccc(OCC(=O)N2CCN(C(=O)COc3ccc(CCC)cc3OC)CC2)c(OC)c1	inactive	inactive		
CCCC(=O)Nc1ccc(OCC(O)CNC(C)C)c(C(C)=O)c1 (stereo not drawn)	inactive	inactive		
COCCOC	inactive	inactive		
NCCN1CCNCC1	inactive	inactive		
CC(C)n1nc(-c2cc3cc(O)ccc3[nH]2)c2c(N)ncnc21	inactive	inactive		
Clc1nnc(Cl)c2ccccc12	inactive	inactive		
CNC(=O)c1cc(Oc2ccc(NC(=O)Nc3ccc(Cl)c(C(F)(F)F)c3)cc2)ccn1	inactive	inactive		
CC1(C)CC(N)CC(C)(C)N1	inactive	inactive		
O=[N+]([O-])c1ccccc1CCO	inactive	inactive		
C/C(=C\c1ccc(C(=O)O)cc1)c1ccc2c(c1)C(C)(C)CCC2(C)C	inactive	inactive		
c1ccc(-c2ccc(-c3ccccc3)cc2)cc1			0.929% [at 18.9 µM]	0.504% [at 18.9 µM]
CCCCCC[C@@H](O)C/C=C\CCCCCCCC(=O)O	inactive	inactive		
COC1=CC(=O)C[C@@H](C)[C@]12Oc1c(Cl)c(OC)cc(OC)c1C2=O	inactive	inactive		
O=C(O)c1c(Cl)cccc1Cl	inactive	inactive		
CCCCOCCOCCOCCOCCO	inactive	inactive		
CCOc1ccccc1OCC	inactive	inactive		
Nc1ccc(S(=O)(=O)Nc2ccnn2-c2ccccc2)cc1			5.89% [at 18.9 µM]	8.29% [at 18.9 µM]
CCCCOC(=O)C(=O)OCCCC	inactive	inactive		
CCCCCC(CO)CCC (stereo not drawn)	inactive	inactive		

Structure (SMILES)	Potency [1]	Potency [2]	viability change, negative = cytotoxic [1]	activity change, negative = cytotoxicity [2]
CCNC(=O)N1CCN(CCCC(c2ccc(F)cc2)c2ccc(F)cc2)CC1	inactive	inactive		
CC(=O)Nc1ccc(CC(=O)O)cc1	inactive	inactive		
CC(C)CCOC(=O)c1ccc(N(C)C)cc1	inactive	inactive		
CC(=O)c1ccc(C(C)=O)cc1	inactive	inactive		
CCCCCCCC/C=C\CCCCCCCCCCCC(=O)O	inactive	inactive		
C[Si](C)(CCCN)O[Si](C)(C)CCCN	inactive	inactive		
CCC1Nc2cc(Cl)c(S(N)(=O)=O)cc2S(=O)(=O)N1 (stereo not drawn)	inactive	inactive		
COc1cc(S(=O)(=O)Nc2ccccc2)c(OC)cc1N	inactive	inactive		
CCO[Si](CCCNC(N)=O)(OCC)OCC	inactive	inactive		
CCC(Cl)CCC(Cl)C(Cl)CC(Cl)C(Cl)C(Cl)CCl (stereo not drawn)	inactive	inactive		
Nc1ccc2cc(S(=O)(=O)O)cc(O)c2c1	inactive	inactive		
COc1ccc(C#N)cc1	inactive	inactive		
Cc1ccc(C2OC[C@@H]3OC(c4ccc(C)cc4)O[C@H]([C@H](O)CO)[C@@H]3O2)cc1 (stereo partly drawn)	inactive	inactive		
CCOC(=O)C(C)C(C)=O (stereo not drawn)	inactive	inactive		
CC(O)CC(C)O (stereo not drawn)	inactive	inactive		
CC1=CCC(C(C)C)=CC1	inactive	inactive		
C=CC(C)(O)CCC=C(C)C (stereo not drawn)	inactive	inactive		
CCCCCCCCCCCC(=O)OCC	inactive	inactive		
COc1cc2c(cc1OC)C(C(C(=O)N(CCc1ccc(OC)c(OC)c1OC)CCc1ccc(OC)c(OC)c1OC)c1ccccc1)=NCC2 (stereo not drawn)	inactive	inactive		

Source: PubChem BioAssay (Tox21)
